Measurements reported in the supplement of paper PMC10981050.
Where a name gives a salt, the structure may show the parent alone.

system: K562; experiment: cell viability relative to vehicle control; higher = less cytotoxic; conditions: 10 µM; SRSF2 genotype: SRSF2 wt/wt
Procedure, shortened: (§1)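 After removal of identity-inconsistent compounds, the Selleck bioactive, kinase and epigenetic probe libraries were screened on CRISPR-edited mutant clones and isogenic wild-type clones of four leukaemia lines. Plates were 384-well, each well holding 2000 cells in 50 µL medium and receiving a single 10 µM acoustically dispensed dose. CellTiter-Glo luminescence was read 48 h later, after the supernatant was taken off. Genedata Screener was used to express viability as percent of the on-plate vehicle control.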

SMILES | cell viability [%]
COC(=O)N[C@H](C(=O)N1CCC[C@H]1c1ncc(-c2ccc(-c3ccc(-c4cnc([C@@H]5CCCN5C(=O)[C@@H](NC(=O)OC)C(C)C)[nH]4)cc3)cc2)[nH]1)C(C)C [Daclatasvir Digydrochloride] | 75.9
O=C(/C=C\n1cnc(-c2cc(C(F)(F)F)cc(C(F)(F)F)c2)n1)NNc1cnccn1 [Selinexor (KPT-330)] | 13.9
C[C@@H]1O[C@@H](OC[C@H]2O[C@@H](Oc3c(-c4ccc(OCCO)c(OCCO)c4)oc4cc(OCCO)cc(O)c4c3=O)[C@H](O)[C@@H](O)[C@@H]2O)[C@H](O)[C@H](O)[C@H]1O [Troxerutin] | 86.2
O=C1c2c(O)cc(O)cc2OC(c2ccc(O)c(O)c2)C1O (configuration not stated) [Taxifolin (Dihydroquercetin)] | 91.6
COc1cc2oc(-c3ccc(O)cc3)cc(=O)c2c(O)c1[C@@H]1O[C@H](CO)[C@@H](O)[C@H](O)[C@H]1O[C@@H]1O[C@H](CO)[C@@H](O)[C@H](O)[C@H]1O [Spinosin] | 104
O=C(CCNC(=O)c1ccc(OC(F)(F)F)cc1)N[C@@H]1CCCc2ccccc21 | 91.3
O=C1Nc2ccc(I)cc2C1=Cc1cc(Br)c(O)c(Br)c1 | 90.1
NC(=O)/C(=C/n1cnc(-c2cc(C(F)(F)F)cc(C(F)(F)F)c2)n1)c1cncnc1 | 11.3

system: MARIMO; experiment: as above; conditions: 10 µM; SRSF2 genotype: SRSF2 P95H/wt
Procedure, shortened: as §1

SMILES | cell viability [%]
CCC[C@H](Nc1nc(-c2ccc(NC(=O)NCC)c(OC)c2)ncc1C)c1cccnc1 | 7.27
O=C(O)CCc1ccc(NCc2cccc(Oc3ccccc3)c2)cc1 | 82.4
NC(=O)N/N=C/c1ccc([N+](=O)[O-])o1 [Nitrofurazone (Nitrofural)] | 104
Cc1cnc(C(=O)O)c[n+]1[O-] [Acipimox] | 96.7
CS(=O)(=O)c1ccc(-c2cnc(N)c(C(=O)Nc3ccccc3)n2)cc1 | 113
COCCOc1nc(-c2ccc(Cl)c(Cl)c2)n(-c2ccc(NC(=O)CCl)cc2)n1 [MI-2 (MALT1 inhibitor)] | 0.5
O=C(O)C(S)=Cc1c[nH]c2ccc(F)cc12 | 109
C[C@]1(O)C[C@@H](c2nc(-c3ccc4ccc(-c5ccccc5)nc4c3)c3c(N)nccn32)C1 [OSI-906 (Linsitinib)] | 41.9
O=C(O)/C=C/c1ccc(O)cc1 [p-Coumaric Acid] | 108
c1ccc(-c2ccc(C(c3ccccc3)n3ccnc3)cc2)cc1 (configuration not stated) [Bifonazole] | 81.4
Cc1cc(C)c(/C=C2\C(=O)Nc3ccccc32)[nH]1 [Semaxanib (SU5416)] | 88.3
NC[C@@](O)(c1ccc(Cl)cc1)c1ccc(-c2cn[nH]c2)cc1 | 52.9
COc1cc(/C=C/C(=O)CC(=O)/C=C/c2ccc(O)c(OC)c2)ccc1O [Curcumin] | 87.3
Oc1ccc(-c2nc(-c3ccc(F)cc3)c(-c3ccncc3)[nH]2)cc1 | 101
CCN(CC)CCOC(=O)C(c1ccccc1)c1ccccc1 [Adiphenine HCl] | 85.1
C=C1[C@H](O)C[C@H]2[C@@H](/C=C(\C)C(=O)[C@@]3(O)C[C@H](C)[C@H](O)[C@@H]3[C@H]1O)C2(C)C | 93.7
COc1cccc(C=NCCN=Cc2cccc(OC)c2[O-])c1[O-].[Cl-].[Mn+3] | 92
c1ccc(CNc2nc(NCc3ccccc3)c3ccccc3n2)cc1 | 0.92
CCCC1O[C@@H]2C[C@H]3[C@@H]4CCC5=CC(=O)C=C[C@]5(C)[C@H]4[C@@H](O)C[C@]3(C)[C@]2(C(=O)CO)O1 (some centres not stated) [Budesonide] | 97.6
Cc1[nH]c(/C=C2\C(=O)Nc3ccccc32)c(C)c1CCC(=O)O [Orantinib (TSU-68, SU6668)] | 96.3
CC(=O)Oc1cccc2ccccc12 [1-Naphthyl acetate] | 92.4
CN1CCN(CCOc2cc(OC3CCOCC3)c3c(Nc4c(Cl)ccc5c4OCO5)ncnc3c2)CC1 [Saracatinib (AZD0530)] | 97.1
CC[C@H]1OC(=O)[C@@](C)(F)C(=O)[C@H](C)[C@@H](O[C@@H]2O[C@H](C)C[C@H](N(C)C)[C@H]2O)[C@](C)(OC)C[C@@H](C)C(=O)[C@H](C)[C@H]2N(CCCCn3cc(-c4cccc(N)c4)nn3)C(=O)O[C@]12C [Solithromycin] | 107
C[C@@H]1O[C@@H](O[C@H]2[C@H](Oc3cc(O)c(C(=O)CCc4ccc(O)cc4)c(O)c3)O[C@H](CO)[C@@H](O)[C@@H]2O)[C@H](O)[C@H](O)[C@H]1O [Naringin Dihydrochalcone (Naringin DC)] | 102
